HCV inhibitor: inhibitors of hepatitis C virus infection | Huh7.5.1 HCVcc-Cre infection, luciferase reporter, 44 h | Potency, µM (titrated, usually from 41.8 µM), inactives show top-dose activity change, negative = inhibition, most hits filed as inhibitors | 3.4% of 340,000 active | AID 651820; active = well fitted inhibition curve with a large enough effect; inconclusive = small, poorly fitted or top-dose-only effect, or another doubt; inactive = no such curve, though single readings can be large or run the other way
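Compounds are dispensed onto cells plated 4 h earlier at 1,000 per well, with HCVcc-Cre virus (about 0.5 moi) added next. Following 44 h of culture, luminescent signal is measured for 15 sec after 15 min with substrate at room temperature.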
Vaccinia mCherry: inhibitors of vaccinia virus infection (mCherry reporter signal); 0.63% of 310,000 active; Potency, µM (series often up to 36.5 µM), for inactives: at the top dose activity change, negative = inhibition, actives largely listed as inhibitors; Vaccinia virus mCherry reporter infection, fluorescence; AID 720579; calls by dose curve; tested in A549 cells; also: nearly all actives have a fitted effect of over 35% in size
Vaccinia Venus: inhibitors of vaccinia virus (Venus reporter); Vaccinia virus Venus reporter expression, fluorescence; Potency, µM (doses to about 36.5 µM), inactives show at the highest dose activity change, negative = inhibition, usual class: inhibitors; 0.46% of 330,000 active; calls by dose curve; tested in A549 cells; also: nearly all actives have a fitted effect of over 30% in size
* = called active by the depositor; i = inactive; ? = inconclusive; / = no result given; [ ] = dose if it differs, or a comment. Only some compounds are listed: those with a hit (about 3.3% of all), similar ones and a draw of the others. % is scaled to controls: 0 for no effect and ±100 for the full control effect; potency is read from the fitted curve at half-maximal effect.

SMILES | HCV inhibitor | Vaccinia mCherry | Vaccinia Venus
CC1Cc2ccccc2N1C(=O)CSc1nnc(-c2ccccc2Cl)o1 (stereo not drawn) | / | 4% | -6%
COc1ccc(-n2c(SCC(=O)NCC3CCCO3)nc3ccccc3c2=O)cc1Cl (stereo not drawn) | / | i | -19%
CC1CC(C)CC(C)C(O)C(C#N)=CC=CCC(C2CCCC2C(=O)O)OC(=O)CC(O)C(C)C1 (stereo not drawn) | ? | ? | 1.1µM*
COc1ccc(-c2oc3cc(O[C@@H]4OC(CO)C(O)C(O)C4O)c(OC)c(O)c3c(=O)c2OC)cc1O (stereo partly drawn) | / | -9% | -23%
CC1CCc2c(sc(NC(=O)CSc3ncn[nH]3)c2C#N)C1 (stereo not drawn) | 11µM* | / | /
N#CC1=C(SCC(=O)NC23CC4CC(CC(C4)C2)C3)NC(=O)C(C#N)C12CCCCC2 (stereo not drawn) | ? | 10µM* | 13µM*
COc1cc(-c2nnc3n2N=C(c2ccccc2)CS3)cc(OC)c1OC | 10µM* | ? | ?
CCC(C)Oc1cc(-c2ccnc(Nc3cccc(Cl)c3)n2)ccn1 (stereo not drawn) | 12% | ? | ?
COc1ccc(-c2[nH]ncc2/C=N\NC(=O)c2ccc(Br)o2)cc1OC | -10% | -1% | -14%
Cc1cccc(-n2nnc(-c3nc(-c4cccs4)no3)c2N)c1 | / | 3% | -4%
Nc1c(Cl)cc(C2=NCCn3nc4cc([N+](=O)[O-])ccc4c32)cc1Cl | ? | -14% | -18%
CC1CCCC(CC(N)=O)CC1 (stereo not drawn) | 11% | -17% | -7%
COc1ccc(S(=O)(=O)N2CCN(c3nc(-c4ccccc4)nc4ccccc34)CC2)cc1 | / | -11% | -18%
COC(=O)c1c(OCC2CCCN(C)C2)cc(=O)n2c1CCN(Cc1ccc(OC)c(O)c1)CC2 (stereo not drawn) | / | -1% | -3%
COc1ccccc1NS(=O)(=O)c1cccc(C(=O)N/N=C/c2ccc([N+](=O)[O-])o2)c1 | 11µM* | ? | ?
COCCOC(=O)C1=C(C)NC(SCC(=O)NC(C)(C)C)=C(C#N)C1c1ccco1 (stereo not drawn) | -10% | 18% | -16%
O=C(CCc1ccccc1)Nc1cc(S(=O)(=O)N2CCOCC2)ccc1N1CCCC1 | -16% | -17% | -13%
CCSCCc1nnc(NC(=O)Nc2cccc(C(F)(F)F)c2)s1 | 3.5µM* | / | /
C[n+]1cc2c3c(ccc2c2ccc4cc5c(cc4c21)OCO5)OCO3 | / | 11µM* | 10µM*
CN(C)c1ccc(/C=N/NC(N)=S)cc1[N+](=O)[O-] | 9% | 3.5µM* | 4µM*
COCCNc1nc2c(c(=O)n(C)c(=O)n2C)n1Cc1cccc(C)c1 | 10µM* | / | /
Cc1cc(Br)ccc1NC(=O)C1CCN(S(=O)(=O)c2cccc3nsnc23)CC1 | / | -25% | -25%
Cc1ccccc1-c1nc2ccccc2c(=O)n1C | 13% | -14% | -7%
CCOc1ccc(C(=O)NCC(c2ccco2)S(=O)(=O)c2cccs2)cc1 (stereo not drawn) | / | -12% | -10%
O=C(c1ccc(N2CCCCC2)c([N+](=O)[O-])c1)N1CCN(S(=O)(=O)c2ccccc2)CC1 | ? | -17% | -3%
SMILES | HCV inhibitor | Vaccinia mCherry | Vaccinia Venus
CCCn1c(SCC(=O)N2CCCC2=O)nc2ccccc2c1=O | -7% | i | -6%
C(=Nc1cnc2ccccc2c1)c1ccnc2ccccc12 | / | -10% | 5%
Oc1cc(-c2cccs2)cc2c1OCCN(Cc1cn[nH]c1-c1ccc(Cl)cc1)C2 | / | 0% | -11%
O=C(O)c1c(-c2ccccc2)cnc2ccccc12 | / | -18% | -13%
O=C(Nc1ccc(OCC(F)(F)C(F)F)c(C(F)(F)F)c1)c1ccccc1 | 10µM* | -25% | ?
CN1CC[C@]23c4ccccc4N[C@H]1[C@]21CCN(C)[C@H]3Nc2ccccc21 | -3% | -19% | -10%
Cc1ccc(NC(=O)c2ccc3c(O)c(S(=O)(=O)c4ccccc4)c(=O)[nH]c3c2)cc1Cl | / | -12% | -5%
COc1ccc(NC(=O)COc2ccccc2Cc2ccccc2)cc1S(N)(=O)=O | 10µM* | ? | -29%
CNC(=O)Cn1nc(C)c(S(=O)(=O)N2CCOCC2)c1C | 8% | / | /
COC(=O)C1=C(N)OC2=C(C(=O)CC(C)(C)C2)C1c1cc2c(cc1Cl)OCO2 (stereo not drawn) | 9% | -28% | -9%
COc1ccc(CN2CC(=O)N(c3ccc(Cl)cc3)C2=S)cc1OC | -29% | i | -12%
O=C(COc1ccc(Cl)cc1)NNC(=O)C(=O)NC1CCCCC1 | 27% | i | -18%
Cc1ccc(OCc2ccc(-c3ccccc3)cc2)c([N+](=O)[O-])n1 | ? | -19% | -14%
CC(=O)[C@@]1(O)C(C)CC2C3C=C(C)C4=Cc5c(cnn5-c5ccccc5)C[C@]4(C)C3C(O)C[C@@]21C (stereo partly drawn) | 7.1µM* | -25% | ?
CC(=O)OC1CC[C@@]2(C)C3=CC(=O)[C@]4(C)C(CC5OC6(OCC(C)CC6Br)C(C)C54)C3CC[C@H]2C1 (stereo partly drawn) | / | i | 0%
CCN(CC)S(=O)(=O)c1ccc2oc(Nc3ccc(OC)cc3)nc2c1 | ? | ? | -13%
O=C(Nc1cccc(S(=O)(=O)Nc2ccc(Cl)cc2)c1)c1cc2c(s1)CCCC2 | 11µM* | ? | ?
COc1ccccc1N1CCN(C(=O)c2ccc3[nH]c4c(c3c2)CC(C)CC4)CC1 (stereo not drawn) | 11µM* | -25% | -10%
Cc1cccc(N2CCN(C(=O)C3CC(=O)N(c4ccc5c(c4)OCCO5)C3)CC2C)c1 (stereo not drawn) | 11µM* | / | /
CCOC(=O)c1c(-c2ccccc2)oc2ccc(OCc3ccc(C)cc3)cc12 | / | -8% | -11%
Cc1ccc2c(/C=C/c3ccc(N(C)C)cc3)ccnc2c1C | / | -7% | -1%
COc1cc2cc(CNc3ccc(C)cc3)c(=O)n(CC(=O)Nc3ccc(C(C)C)cc3)c2cc1OC | / | -21% | -7%
CCc1ccc2[nH]c(=O)c(C3C(C#N)=C(N)Oc4c3ccc3cccnc43)cc2c1 (stereo not drawn) | 11µM* | / | /
C=C1OC(CO)(n2cnc3c(N)ncnc32)C(O)C1O (stereo not drawn) | / | 12% | -10%
CCOC(=O)c1c(C)[nH]c(C(=O)NNC(=O)c2ccccc2F)c1C | ? | -3% | -14%
SMILES | HCV inhibitor | Vaccinia mCherry | Vaccinia Venus
CC(C)(C)c1ccc(C(=O)NN2C(=O)CSC2=S)cc1 | 12% | 2% | 22%
Cc1c(Cc2ccc3c(c2)OCO3)sc(NC(=O)C(C)(C)C)c1C#N | 11µM* | -16% | -22%
CN(C)C(=O)c1ccc(-c2nc(NCc3cccnc3)c3ccccc3n2)cc1 | / | -19% | -19%
COc1cc(C(=O)Oc2ccccc2/C=N/NC(=O)c2ccc(C)c(Cl)c2)cc(OC)c1OC | ? | 5µM* | ?
CSc1nc2c(cc1C#N)CCC2 | 18% | -11% | -12%
COc1ccc2c(c1)OC[C@H]1[C@H]2N2C(=O)c3ccc(F)cc3NC(=O)[C@@]2(C)[C@H]1c1ccccc1 | ? | 18µM* | ?
COc1ccc([N+](=O)[O-])c(S(=O)(=O)c2ccccc2)n1 | ? | 11µM* | 11µM*

Assay outcomes (PubChem BioAssay)
